# Assay results published in PubChem BioAssay (NCATS).
# Results filed as inconclusive are left out. Activity calls are given as the source filed them. Unless noted, no rule for the calls is given here.
# Columns and labels:
# [1] = qHTS profiling of the MIPE4 collection as inhibitors of Plasmodium falciparum (3D7) proliferation (AID 743344);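 also: scaled between DMSO vehicle wells and 0.29 µM artemisinin as full inhibition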; details: P. falciparum 3D7 in erythrocytes, SYBR Green DNA fluorescence, 72 h; at 28.5 µM unless noted
# Outline: (§1)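 Parasite DNA was quantified by SYBR Green I fluorescence (ex 485, em 535 nm) after overnight lysis in saponin/Triton buffer at room temperature. Cultures at 0.3% parasitemia and 2.5% hematocrit were first exposed to compound for 72 h at 37 C; signals were normalised to artemisinin (0.29 uM) and vehicle wells.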
# [2] = qHTS profiling of the MIPE4 collection as inhibitors of Plasmodium falciparum (DD2) proliferation (AID 743345); details: P. falciparum Dd2 in erythrocytes, SYBR Green DNA, 72 h; at 28.5 µM unless noted
# Outline: as §1
# [3] = qHTS profiling of the MIPE4 collection as inhibitors of Plasmodium falciparum (DD2) proliferation (Rep 2) (AID 743346); details: P. falciparum Dd2 in erythrocytes, SYBR Green DNA, 72 h; at 28.5 µM unless noted
# Outline: as §1
# [4] = qHTS profiling of the MIPE4 collection as inhibitors of Plasmodium falciparum (HB3) proliferation (AID 743347);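 also: plate controls were DMSO vehicle wells for no effect and artemisinin wells for full effect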; details: P. falciparum HB3 in erythrocytes, SYBR Green DNA, 72 h; at 28.5 µM unless noted
# Outline: as §1
# [5] = High-throughput drug toxicity screening in the BPDCN cell line Gen2.2 (AID 1224824); details: Gen2.2 BPDCN cells; at 45.8 µM (top of the series) unless noted;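 also: cells exposed to compounds for 48 h before reading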
# Outline: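 CellTiter-Glo luminescence read after 48 h compound exposure at 37 C defines viability; percent activity set with DMSO as 100% and bortezomib (9.2 uM final) as 0%. 500 exponentially growing cells per well, RPMI plus 10% FBS.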
# [6] = High-throughput drug toxicity screening in the BPDCN cell line Cal-1 (AID 1224825); details: Cal-1 BPDCN cell viability, qHTS; at 45.8 µM (top of the series) unless noted
# Outline: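 CellTiter-Glo luminescence after 48 h compound exposure; percent activity scaled with DMSO as 100% and bortezomib (9.2 uM final) as 0%. Cal-1 cells seeded at 500/well in RPMI, 10% FBS, no phenol red.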
# [7] = qHTS assay for measurement of the activity of small molecule inhibitors on Zika virus induced Caspase-3 activity in human iPSC derived neural progenitor cells (hNPCs) (AID 1224857; active = well fitted inhibition curve with a large enough effect; also: % of control where 0% means no effect; nearly all actives have a fitted effect of over 65% in size)
# Outline: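 Quantitative HTS format: human iPSC neural progenitors, 1 h compound pretreatment, ZIKV 2 FFU/cell for 6 h at 37 C. Percent inhibition derived from luminescent caspase-3/7 signal between uninfected and infected controls.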
# [8] = qHTS assay for measurement of the activity of small molecule inhibitors on Zika virus induced Caspase-3 activity in human astrocytoma cells (AID 1224859; active = well fitted inhibition curve with a large enough effect;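 also: plate controls were ZIKV-infected untreated cells for no effect and uninfected cells for full effect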)
# Outline: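 Readout is luminescence from Caspase-Glo 3/7 added after a 6 h ZIKV infection (2 FFU/cell) of compound-pretreated (1 h) SNB-19 cells; data expressed as % inhibition versus uninfected and infected wells.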
SMILES,"parasite growth, % of DMSO control [1]","parasite growth remaining, % of DMSO control (lower = more inhibition) [2]","parasite growth, % of control (lower = inhibition) [3]","growth, % of control [4]","cell viability, % of control (lower = more cytotoxic) [5]",viability (% of control) [6],Potency [7],Potency [8]
CCNC(=O)Nc1ccc2ncc(Nc3ccc(C)cc3)nc2n1,19.5%,71.6%,33%,16.3%,50.5%,19.7%,inactive,inactive
COc1c(OCCCN2CCOCC2)ccc2c3n(c(=NC(=O)c4cnc(N)nc4)nc12)CCN3,7.6% [at 9.64 µM],12% [at 9.64 µM],16.8% [at 9.64 µM],3.45% [at 9.64 µM],37.7% [at 23.2 µM],69.2% [at 23.2 µM],inactive,inactive
CC[C@@]1(O)C(=O)OCc2c1cc1n(c2=O)Cc2cc3cc(O)ccc3nc2-1,13.5%,12.6%,16.8%,5.75%,4.43%,3.68%,inactive,inactive
CC(C)c1noc(N2CCC(COc3ccc(-c4ccc(S(C)(=O)=O)cc4)nc3)CC2)n1,22.7%,23.2%,49.7%,20.9%,87.9%,68.8%,inactive,inactive
CCN(CC)CCNC(=O)c1ccc2nc(-c3ccccc3)c(-c3ccc(CN4CCC(n5c(=O)[nH]c6ccccc65)CC4)cc3)nc2c1,4.56%,5.78%,19.4%,8.22%,1.68%,0.965%,inactive,inactive
CCCCCCCCCC(=O)N[C@@H](Cc1c[nH]c2ccccc12)C(=O)N[C@H](CC(N)=O)C(=O)N[C@@H](CC(=O)O)C(=O)N[C@@H]1C(=O)NCC(=O)N[C@@H](CCCN)C(=O)N[C@@H](CC(=O)O)C(=O)N[C@H](C)C(=O)N[C@@H](CC(=O)O)C(=O)NCC(=O)N[C@H](CO)C(=O)N[C@@H]([C@@H](C)CC(=O)O)C(=O)N[C@@H](CC(=O)c2ccccc2N)C(=O)O[C@@H]1C,409%,96.7%,108%,299%,128%,108%,inactive,inactive
O=C(c1cncc(Br)c1)N1CCC(N2CCCC2)CC1,102%,105%,80.8%,96.9%,144%,126%,inactive,inactive
C[C@@H]1COC(Nc2ccc3ncnc(Nc4ccc(OCc5nccs5)c(Cl)c4)c3c2)=N1,6%,11.5%,27.7%,8.37%,127%,13%,inactive,inactive
O=C(CCCCCCC(=O)Nc1ccc([C@H]2O[C@@H](CSc3nc(-c4ccccc4)c(-c4ccccc4)o3)C[C@@H](c3ccc(CO)cc3)O2)cc1)NO,5.18%,6.85%,7.19%,6.35%,9.13%,4.48%,inactive,inactive
Nc1ncnc2c1c(-c1cnc3[nH]ccc3c1)nn2C1CCCC1,6.52%,8.6%,8.28%,2.85%,7.53%,3.58%,inactive,inactive
O=C(Cc1ccc(-c2ccc(OCCN3CCOCC3)cc2)cn1)NCc1ccccc1,20.6%,20.2%,27.1%,11.9%,49.1%,9.81%,inactive,inactive
